Results taken from PubChem BioAssay.
Unmarked numbers belong to inactive results. The rule behind the calls is not given here.

Each molecule was assayed against Pantothenate synthetase (Mycobacterium tuberculosis (strain ATCC 25618 / H37Rv)) (UniProt P9WIL5) (assay: Recombinant Mtb pantothenate synthetase (PanC) inhibitors, coupled enzyme, confirmatory (AID 375;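 note: 0% = full reaction with vehicle and 100% = no enzyme background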)). Conditions: coupled enzyme assay; at 10 µM, active compounds read high.
Sequence of Pantothenate synthetase (Mycobacterium tuberculosis (strain ATCC 25618 / H37Rv)) (P9WIL5 whole entry, looked up): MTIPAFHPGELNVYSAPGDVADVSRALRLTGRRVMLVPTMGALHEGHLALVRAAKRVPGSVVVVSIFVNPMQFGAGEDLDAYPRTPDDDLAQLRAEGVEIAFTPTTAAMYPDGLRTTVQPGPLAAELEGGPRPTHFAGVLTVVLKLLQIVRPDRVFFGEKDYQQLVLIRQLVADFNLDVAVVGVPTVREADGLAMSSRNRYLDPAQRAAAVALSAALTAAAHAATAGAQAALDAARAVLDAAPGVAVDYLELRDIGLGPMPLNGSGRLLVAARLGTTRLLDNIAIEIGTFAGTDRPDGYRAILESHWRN

| SMILES | inhibition |
| --- | --- |
| CCOC(=O)CN1CC23C=CC(O2)C(C(=O)Nc2ccc(OC)cc2OC)C3C1=O (stereo not drawn) | 0% |
| Cc1c(C(=O)NCc2ccccc2)oc2c1C(=O)CCC2 | 0% |
| CCOC(=O)c1c(NC(=O)c2ccn(CC)n2)sc2c1CCCC2 | 3% |
| O=C(Nc1cccc(F)c1)c1cccc(S(=O)(=O)N2CCOCC2)c1 | 0% |
| Cc1ccc(-c2cn3cccnc3n2)cc1NC(=O)c1ccc(Br)o1 | 0% |
| CCOC(=O)N1CCC(N2C(=O)c3ccccc3C2Nc2cc(Cl)c(OC)cc2OC)CC1 (stereo not drawn) | 0% |
| CC1Oc2ccccc2N(CC(=O)N(Cc2ccccc2)Cc2ccccn2)C1=O (stereo not drawn) | 4% |
| CCOC(=O)c1cc2c(=O)n3cccc(C)c3nc2n(CCOC)c1=NC(=O)c1ccncc1 | 0% |
| O=C(NCCCNC(=O)c1ccccn1)c1ccccn1 | 12% |
| CCOc1ccccc1NC(=O)C1CCCN(C(=O)NCc2ccccc2)C1 (stereo not drawn) | 8% |
| O=C(c1ccncc1)N1CCN(C(=O)c2cccs2)CC1 | 6% |
| O=c1c2c3c(sc2nc2sc(C4CC4)nn12)CCCC3 | 0% |
| CCN(CC)S(=O)(=O)c1cccc2c(N(C)C)cccc12 | 0% |
| Cc1nc(C)c2c(c1C(F)(F)F)-c1ccccc1C2(F)F | 0% |
| CCC(Sc1ncccc1C(=O)O)C(=O)N1CCCC1 (stereo not drawn) | 0% |
| O=C(CCNC(=O)Cn1ccc2ccccc2c1=O)NCCN1CCN(c2ccccc2F)CC1 | 0% |
| O=c1[nH]c2cc3c(cc2cc1C(c1nnnn1Cc1ccccc1)N1CCCc2ccccc21)OCO3 (stereo not drawn) | 1% |
| CC(C)c1ccc(-c2nc(N3CCOCC3)[nH]c(=O)c2C#N)cc1 | 7% |
| COc1ccc(OCC(=O)N2CC3(C)CC2CC(C)(C)C3)cc1 (stereo not drawn) | 0% |
| CC[N+](C)(C)Cc1ccccc1Br | 0% |
| CCCn1cnc2c(c1=O)c1nc3ccccc3nc1n2Cc1ccccc1OC | 0% |
| Cc1cccc(NC(=O)CC2NC3CCCCC3NC2=O)c1 (stereo not drawn) | 0% |
| CNC(=O)c1nnn(Cc2ccccc2)c1NC(C)=O | 2% |
